Only some compounds are listed: those with a hit (about 3.5% of all), similar ones and a draw of the others.
Anthrax LF prot – Bacillus anthracis LF protease inhibitors, primary screen, biochemical, multiplex microsphere, MLPCN library; inhibition, % at 10 µM; 0.12% of 360,000 active; Lethal factor (Bacillus anthracis), P15917; multiplex microsphere protease cleavage assay; further: plate controls were buffer without enzyme for full effect and enzyme alone for no effect
Target sequence (P15917 whole entry, looked up): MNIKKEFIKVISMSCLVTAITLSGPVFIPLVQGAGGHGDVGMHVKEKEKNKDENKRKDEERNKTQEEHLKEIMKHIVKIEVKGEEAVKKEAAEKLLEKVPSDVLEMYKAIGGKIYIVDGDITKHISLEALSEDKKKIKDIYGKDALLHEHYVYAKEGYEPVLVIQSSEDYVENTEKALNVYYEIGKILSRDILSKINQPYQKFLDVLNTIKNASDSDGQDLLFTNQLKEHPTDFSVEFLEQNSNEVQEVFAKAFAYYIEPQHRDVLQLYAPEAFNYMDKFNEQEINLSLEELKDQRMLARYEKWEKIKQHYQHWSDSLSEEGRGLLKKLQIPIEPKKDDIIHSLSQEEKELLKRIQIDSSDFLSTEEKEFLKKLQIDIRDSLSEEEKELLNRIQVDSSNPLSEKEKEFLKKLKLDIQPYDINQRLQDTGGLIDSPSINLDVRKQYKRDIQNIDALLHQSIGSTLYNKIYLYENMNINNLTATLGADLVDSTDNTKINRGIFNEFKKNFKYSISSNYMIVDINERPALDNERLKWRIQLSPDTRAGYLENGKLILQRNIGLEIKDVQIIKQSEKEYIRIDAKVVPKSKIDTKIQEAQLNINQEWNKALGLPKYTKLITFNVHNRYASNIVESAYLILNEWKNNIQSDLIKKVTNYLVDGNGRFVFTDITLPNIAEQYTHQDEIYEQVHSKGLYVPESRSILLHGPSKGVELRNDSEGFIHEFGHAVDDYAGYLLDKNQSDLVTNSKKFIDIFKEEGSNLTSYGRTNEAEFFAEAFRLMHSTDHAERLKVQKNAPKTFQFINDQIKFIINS
Bead autofluor – compound fluorescence in toxin protease inhibitor counterscreen; compound autofluorescence counterscreen, microsphere flow cytometry; hits give high values; fluorescence intensity (test concentration not listed); 3.1% of 360,000 active; in the data active means fluorescence intensity above about 16000; inconclusive means no clear call, values can overlap the other calls
BJeLR lethal – MLPCN primary cell-based screen for lethality selective to Ras in HRASV12 cells. BJeLR (HRASV12) viability, CellTiter-Glo ATP luminescence, 48 h. inhibition, % (test concentration not listed). 0.17% of 300,000 active. AID 1554, 2009; in the data active means inhibition above about 50%; inconclusive means no clear call, values can overlap the other calls
BoNT F protease – BoNT/F light chain protease inhibitors, primary screen, biochemical, flow cytometry, MLPCN library. Botulinum neurotoxin type F light chain protease (Clostridium botulinum). Multiplex microsphere protease cleavage assay. inhibition, % at 10 µM. 0.22% of 360,000 active; in the data active means inhibition above about 35%, passing the limit was not always enough; inconclusive means no clear call, values can overlap the other calls; further: plate controls were buffer without enzyme for full effect and enzyme alone for no effect
BoNT A protease – BoNT/A light chain protease inhibitors, primary screen, biochemical, flow cytometry, MLPCN library. Botulinum neurotoxin type A light chain protease (Clostridium botulinum A str. ATCC 3502). multiplex microsphere protease substrate cleavage. inhibition, % at 10 µM. 0.17% of 360,000 active; further: plate controls were buffer without enzyme for full effect and enzyme alone for no effect
Starred values were filed as active, the others as inactive; ? = inconclusive; nt = no result given. Unless noted, no stated cut-off is given here; in the data, active means inhibition above about 30%; inconclusive means no clear call, values can overlap the other calls; inactive means below that.

SMILES	Anthrax LF prot	Bead autofluor	BJeLR lethal	BoNT F protease	BoNT A protease
COc1ccccc1NC(=O)CN1CCN(C2c3ccccc3-c3ccccc32)CC1	-3	2197	-8	4	0
CCN=C1S/C(=C\c2cn(CC)c3ccccc23)C(=O)N1CC	-2	2772	-4	-1	0
CN1CCc2c(sc3c2C(=O)NC(c2ccco2)N3)C1 (configuration not stated)	-2	18769*	-2	-7	6
c1ccc(CSc2ncnc3c2oc2ccccc23)cc1	-4	4629	3	-27	0
C[C@H](O)[C@@H]1CN2CCc3c([nH]c4ccccc34)[C@@H]2C[C@@H]1N(C)C(=S)Nc1ccc(C#N)cc1	4	6949	nt	-2	5
CC(=O)c1nnn(-c2nc(N)nc(N(c3ccccc3)c3ccccc3)n2)c1C	-2	22006*	3	-1	?
Cn1c(=O)c2c(-c3ccccc3)n(-c3ccccc3N)cc2n(C)c1=O	-3	3626	nt	-3	0
COC(=O)C1=C(C)NC2=C(C(=O)CC(C)(C)C2)C1c1cccc(C)n1 (configuration not stated)	0	23176*	8	-1	0
C=CCN(Cc1cn(C)nc1-c1cccc(Cl)c1)C1CCS(=O)(=O)C1 (configuration not stated)	0	5434	nt	-7	-2
O=C(O)Cn1nnc2ccccc21	2	4490	-10	1	0
O=C(NCC1CCCO1)Nc1ccc2c(c1)OCO2 (configuration not stated)	-2	2475	-9	-8	-1
C=CCn1cc(C(=O)NCCOC)c(=O)c2cc(S(=O)(=O)N(CC)CC)ccc21	-4	16280*	13	0	0
CCOC(=O)c1c(C)n(C)c2ccc(OCC(O)Cn3nc(C)cc3C)cc12 (configuration not stated)	-5	16244*	2	-3	0
c1ccc(-c2nc(NC3CC3)nc(-n3ccnc3)n2)cc1	2	21514*	-4	-9	-6
O=C(CCn1c(=S)oc2ccccc21)Nc1cc([N+](=O)[O-])ccc1F	-13	3192	-6	15	-4
CCOC(=O)C1=C(C)NC(SCC(N)=O)=C(C#N)C1c1cccs1 (configuration not stated)	1	3001	-17	-1	0
c1ccc2[nH]c(NCCCN3CCOCC3)nc2c1	-5	24547*	6	-6	?
CC1=C(C)C(=O)N(CCC(=O)O)C1=O	-16	20985*	-5	4	2
O=C(c1ccccn1)N1CCN(C(=O)c2ccccn2)CC1	0	16386*	-2	-2	0
COc1ccc(C2SCC(=O)Nc3c2c(=O)[nH]n3C2CCCCCC2)cc1 (configuration not stated)	-6	5946	-3	-6	0
COC(=O)c1ccsc1NC(=O)CN1CCN(Cc2ccc3c(c2)OCO3)CC1	-1	21667*	12	1	2
Cc1ccc(S(=O)(=O)NCCCCCC(=O)N(C)C)cc1	-3	19200*	-3	2	1
CC[C@]12C(=O)N(C)C[C@H]([C@@H]3C(=O)N(C)C(=O)[C@@H]31)N2C(=O)c1ccc(Br)cc1	-3	4138	nt	0	0
OC[C@@H]1CN(Cc2cccc(C(F)(F)F)c2)C[C@H](n2cnc3c(NCc4ccco4)ncnc32)O1	-1	3695	nt	0	0
COc1ccc(Nc2cccccc2=O)cc1	-11	6217	-2	-16	-1
SMILES	Anthrax LF prot	Bead autofluor	BJeLR lethal	BoNT F protease	BoNT A protease
COC(=O)c1ccccc1NC(=O)CSc1nnc(Cc2ccc(Cl)cc2)o1	-23	19277*	7	11	6
CCOc1ccccc1NC(=O)Cn1c(=O)oc2ccccc21	-1	3298	0	-2	-1
CC1(C)CC(=O)c2c(O)cc(OCc3ccc(Br)cc3)cc2O1	-3	22502*	-2	2	2
CN(C(=O)c1ccccc1NC(=O)C(F)(F)F)c1ccccc1	-6	19216*	-4	10	10
O=C(Nc1ccc(F)c(Cl)c1)c1cc(C2CCCCN2C(=O)c2ccc3c(c2)CCO3)on1 (configuration not stated)	-12	3860	nt	-27	-2
CCc1cc(C(=O)OC)c(NC(=O)CCCC(=O)O)s1	5	?	12	-8	-1
CN(C)CCCNc1cc(C(C)(C)C)nc2c(-c3ccc(Cl)cc3)cnn12	-1	2954	11	-28	-4
COC(=O)Nc1sc2c(c1C(=O)NCc1ccco1)CCC2	-2	20826*	-4	1	?
Cc1ccc(Oc2coc3cc(OC(=O)c4cccs4)ccc3c2=O)cc1	-2	16461*	4	-4	1
C=C(C)c1ccc(C(C)(C)NC(=O)NCc2ccco2)cc1	-3	2224	5	-11	0
CCOC(=O)c1c(C)[nH]c(C(=O)CN2C(=O)NC(C)(c3ccc4ccccc4c3)C2=O)c1C (configuration not stated)	-3	20042*	-9	-2	-2
Cc1cc(N2CCCC2)nc2ccccc12	-9	3315	-1	2	0
CN1CCN(S(=O)(=O)c2cccc(C(=O)Nc3nc(-c4ccccc4)cs3)c2)CC1	-10	23294*	nt	-2	-1
CCCCC1=CC2=C(c3ccco3)C(=O)C(C)(OC(=O)c3ccc(OC)cc3)C(=O)C2=CN1C1CCCC1 (configuration not stated)	nt	nt	4	nt	nt
CCOC(=O)c1c(C)c(C(=O)NCCCOC)c(C)n1C	-2	20527*	1	0	?
COc1ccc(C(=O)c2ccc(Cl)c([N+](=O)[O-])c2)cc1	-1	2121	67*	4	1
Oc1ccc(/C=N/Nc2nccnc2Cl)c(O)c1	-17	8702	68*	-14	-1
FC(F)(F)c1nnc2c(Sc3ccccn3)nc3ccccc3n12	1	22962*	-6	3	1
O=C(Nc1c2c(nn1-c1ccc(F)cc1)CS(=O)(=O)C2)C12CC3CC(CC(C3)C1)C2	-2	24380*	-3	-3	?
CC(C)OP(=O)(c1ccc(N(C)C)cc1)C(O)c1ccc(Br)cc1 (configuration not stated)	-9	4521	3	-18	-1
CN(C)/C=C1\SC(=S)N(c2ccc(F)cc2)C1=O	nt	nt	-10	nt	nt
N#CC1(C#N)C(C(N)=O)C1c1ccccc1 (configuration not stated)	1	2573	-7	0	0
CN1C(=O)CC(N2CCN(c3ccc(Cl)c(Cl)c3)CC2)C1=O (configuration not stated)	0	16251*	1	2	0

From PubChem
